Inconclusive results are not listed. Where a call stands in place of a potency, no number is given. Unmarked numbers belong to inactive results. Activity calls are given as the source filed them. Calls come from the whole dose curve; as a rule, active = well fitted cell-killing curve with a large enough effect in the repeat runs; inconclusive = weak or mixed curves, or effect the other way; inactive = flat fitted curve, though single readings scatter.

This experiment in a line: cAMP Responsive Elements (CRE) small molecule agonists, cell-based qHTS assay: qHTS cell viability counter screen (AID 2060914).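 Note: viability read after 3 h of compound exposure; nearly all actives have a fitted effect of over 50% in size.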 The note with it: CRE-bla HEK293T viability, CellTiter-Glo luminescence, 5 h; series mostly up to 92.4 µM. The text has this:
National Center for Advancing Translational Sciences [NCATS]
Division of Preclinical Innovation [DPI]
U.S. Environmental Protection Agency [EPA]
National Institutes of Environmental Health Sciences [NIEHS]
National Toxicology Program [NTP]
U.S. Food and Drug Administration [FDA]
CREB (cyclic-AMP Responsive Element Binding Protein) is a cellular transcription factor. It binds to certain DNA sequences called cAMP Responsive Elements (CRE) and regulates the transcription of the genes. […] This cell line can be used to find agonists/antagonists of the cyclic AMP signaling pathway. The activation of the report gene under culture conditions can be detected by fluorescence intensity. This cell line has been used to screen the Tox21 10K compound library to identify agonists that induce oxidative stress. The cytotoxicity of the Tox21 compound library against the CRE-bla cell line was tested in parallel by measuring the cell viability using CellTiter-Glo assay (Promega, Madison, WI) in the same wells.
Tox21 Assay Protocol Summary:
CRE-bla Hek 293T cells were suspended in assay medium (DMEM containing 10% dialyzed FBS, 0.1 mM NEAA, 1 mM sodium pyruvate and 25 mM HEPES) and dispensed at 2,000 cells/5 uL /well into 1536-well black wall/clear bottom plates using a Multidrop Combi (ThermoFisher Scientific, Waltham, MA) dispenser. After the assay plates were incubated at 37 C/5% CO2 for 18 hrs, 23 nL of compounds dissolved in DMSO, positive controls or DMSO only was transferred to the assay plate by a pintool workstation (Kalypsys, San Diego, CA). After the plates were incubated at 37 C/5% CO2 for 3 hrs, 1 uL of LiveBLAzer B/G FRET substrate (Invitrogen, Carlsbad, CA) was added to each well using Bioraptr Flying Reagent Dispenser (FRD, Aurora Discovery, San Diego, CA). The plates were incubated at room temperature for 2 h, then fluorescence intensities were measured using an Envision plate reader (PerkinElmer, Shelton, CT) at Excitation 405nm, Emission 460nm and 530nm. The % activity was determined from the ratio of 460nm/530nm. For cell viability readout that measures cytotoxicity, 4 uL /well of CellTiter-Glo reagent was added into the assay plates using Bioraptr FRD. After 30 min incubation at room temperature, the luminescence intensity in the assay plates was measured using a ViewLux (PerkinElmer, Shelton, CT) plate reader.
Background: qHTS replaces the single test concentration by a dilution series.
For `O=c1[nH]cnc2c1ncn2[C@H]1CC[C@@H](CO)O1`, the Potency result was “inactive”.

With `Oc1ccc2c(c1)OCO2`, the Potency result was “inactive”.

For the compound `CC/C(=C(\c1ccccc1)c1ccc(OCCN(C)C)cc1)c1ccccc1`, the Potency result was “inactive”.

In the case of `CCCc1nn(C)c2c(=O)[nH]c(-c3cc(S(=O)(=O)N4CCN(C)CC4)ccc3OCC)nc12`, the Potency entry is “inactive”.

Turning to `O=C1N(c2ccccc2)c2ccccc2C1(Cc1ccncc1)Cc1ccncc1`, the Potency result was “inactive”.

With `Cc1cc(O)c2c(O)c3c(O)cccc3cc2c1`, the Potency result was “inactive”.

As to `CCCCOC(=O)c1ccccc1`, the Potency entry is “inactive”.

On to `Clc1ccc(Sc2cc(Cl)c(Cl)cc2Cl)cc1`, for which the Potency entry was “inactive”.

For `FC(F)(F)c1ccccc1Cl`, the Potency result is “inactive”.

In the case of `Nc1nc(=S)c2[nH]cnc2[nH]1`, the Potency result was “inactive”.

As to `c1ccc(CCCc2ccccn2)cc1`, the Potency entry is “inactive”.

In the case of `NC(N)=S`, the Potency entry was “inactive”.

In the case of `C=CCOc1cc(Cl)ccc1C(=O)NCCN(CC)CC`, the Potency entry is “inactive”.

With `COc1ccc(CN(CCN(C)C)c2ncccn2)cc1`, the Potency result was “inactive”.

As for `Cc1ccc(S(=O)(=O)NC(=O)NN2CCCCCC2)cc1`, the Potency entry is “inactive”.

For `CCc1cccc(CC)c1NC(=O)C(=O)O`, the Potency entry was “inactive”.

In the case of `C=CC(=C)CC/C=C(\C)CCC=C(C)C`, the activity change, negative = cytotoxicity was -3.29% [at 18.9 µM].

As for `CCC(C)(CN(C)C)OC(=O)c1ccccc1` (stereo not given), the Potency result was “inactive”.

Consider `O=C1c2ccccc2C(=O)c2c(O)c(O)cc(O)c21`, for which the Potency result was “inactive”.

Take `O=Cc1c2ccccc2c(Cl)c2ccccc12`: the Potency entry is “inactive”.

On to `NC(=O)c1ccc([N+](=O)[O-])cc1`, for which the Potency result is “inactive”.

Regarding `O=[N+]([O-])c1ccc2[nH]ncc2c1`, the Potency entry was “inactive”.

As for `CCCCCCCCCCCCCCCCI`, the activity change, negative = cytotoxicity is -9.53% [at 18.9 µM].

Take `CC(C)(CO)C(O)C(=O)NCCCO` (stereo not given): the Potency result was “inactive”.

As to `CN(C)c1ccc(Cc2ccc(N(C)C)cc2)cc1`, the Potency entry was “inactive”.

Take `C=CC(=O)NCOCC(C)C`: the Potency entry was “inactive”.

With `C=C(C)C(=O)OC(C)C`, the Potency result is “inactive”.

Take `CC(C(=O)O)c1ccc(/C=C2\CCCCC2=O)cc1` (stereo not given): the Potency entry is “inactive”.

Consider `N#CCc1ccccc1[N+](=O)[O-]`, for which the Potency result is “inactive”.

`Cc1c(I)c(=O)n(-c2ccccc2)n1C`: the Potency result is “inactive”.

With `CCCCCC/C=C\CCCCCCCC(=O)O`, the Potency entry was “inactive”.

Take `CCCc1ccc(OC)cc1`: the Potency entry was “inactive”.

In the case of `COc1ccc2cc(CCC(C)=O)ccc2c1`, the Potency entry was “inactive”.

Consider `O=C(O)c1cc(Cl)cc(Cl)c1`, for which the Potency entry is “inactive”.

Regarding `O=C(O)CCS`, the Potency entry was “inactive”.

For `CC(C)NC[C@@H](O)COc1cccc2ccccc12`, the Potency entry is “inactive”.

As to `Cn1cc(C(=O)[C@@H]2CCc3nc[nH]c3C2)c2ccccc21`, the Potency result was “inactive”.

For the compound `CCCCCCC1CCCC(=O)O1` (stereo not given), the Potency entry is “inactive”.

Consider `COC(=O)c1cccnc1`, for which the Potency entry was “inactive”.

On to `C1CCN2C[C@@H]3C[C@@H](CN4CCCC[C@@H]34)[C@H]2C1`, for which the Potency result is “inactive”.
